We go through 25 compounds from PubChem BioAssay (NCATS).

Results filed as inconclusive are left out. The source made the active and inactive calls. Calls follow the shape of the dose curve; as a rule, active = well fitted inhibition curve with a large enough effect; inconclusive = small, poorly fitted or top-dose-only effect; inactive = flat fitted curve, though single readings scatter.

Common to all, as to test: qHTS profiling for inhibitors of Plasmodium falciparum proliferation (AID 504749); also: nearly all actives have a fitted effect of over 60% in size
Common to all, as to settings: P. falciparum in erythrocytes, SYBR Green DNA, 72 h; series mostly up to 28.7 µM

The test system of experiment [1] is CP256. In outline: (§1)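 Three-day growth assay of blood-stage parasites in erythrocytes (0.3% parasitemia, 2.5% hematocrit) at 37 C, 5% CO2, quantified by SYBR Green DNA staining after overnight detergent lysis.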
Experiment [2] concerns CP260. The procedure, abridged:
as §1

Experiment [3] deals with CP262. The procedure, abridged: as §1
The test system of experiment [4] is CP265. The procedure, abridged:
as §1

Experiment [5] concerns CP266. The procedure, abridged: as §1
In experiment [6] the test system is CP268. The procedure, abridged:
as §1

Experiment [7] concerns CP269. The procedure, abridged: as §1
The test system of experiment [8] is CP286. In outline: as §1
The subject of experiment [9] is CP291. The procedure, abridged:
as §1

Experiment [10] deals with CP297. The procedure, abridged: as §1
Potency is read from the fitted curve at half-maximal effect.

For the compound `CCOC(C)OCC`, the Potency result in experiment [1], in experiment [2], in experiment [3], in [4], in [5] and in [6] was “inactive” throughout. The Potency result in experiment [7], in experiment [8], in experiment [9] and in [10] was “inactive” throughout.

`S=C1SCN(Cc2ccccc2)CN1Cc1ccccc1`: the Potency entry in experiment [1], in [2], in [3], in [4], in [5] and in experiment [6] was “inactive” throughout. Moreover, the Potency entry in [7], in experiment [8], in [9] and in experiment [10] was “inactive” each time.

Turning to `FC(F)(F)C(F)(F)C(F)(F)C(F)(F)C(F)(F)F`, the Potency result in experiment [1], in experiment [2], in experiment [3], in experiment [4], in experiment [5] and in experiment [6] was “inactive” throughout. In addition, the Potency entry in experiment [7], in experiment [8], in experiment [9] and in experiment [10] was “inactive” in each case.

Take `CC(C)[C@@H](N)C(=O)O`: the Potency result in experiment [1], in experiment [2], in experiment [3], in experiment [4], in experiment [5] and in [6] was “inactive” each time. The Potency result in experiment [7], in [8], in experiment [9] and in [10] was “inactive” in each case.

Consider `FC(F)(F)C(F)(F)C(F)(F)C(F)(F)C(F)(F)C(F)(F)F`, for which the Potency result in experiment [1], in experiment [2], in experiment [3], in experiment [4], in experiment [5] and in [6] was “inactive” in each case. For the same compound, the Potency entry in experiment [7], in experiment [8], in [9] and in [10] was “inactive” throughout.

As to `CC(=O)Oc1cccc2c1C(=O)c1c(OC(C)=O)cc(C(=O)O)cc1C2=O`, the Potency result in experiment [1], in experiment [2], in experiment [3], in experiment [4], in [5] and in experiment [6] was “inactive” throughout. Moreover, the Potency entry in experiment [7], in [8], in experiment [9] and in [10] was “inactive” each time.

Take `COc1ccc(/C=N/NC(=O)c2ccncc2)c(C(=O)O)c1OC`: the Potency entry in experiment [1], in experiment [2], in experiment [3], in experiment [4], in [5] and in experiment [6] was “inactive” each time. Also, the Potency result in experiment [7], in experiment [8], in experiment [9] and in [10] was “inactive” in each case.

As to `Cc1ccccn1`, the Potency entry in experiment [1], in [2], in experiment [3], in [4], in [5] and in [6] was “inactive” throughout. In addition, the Potency result in experiment [7], in [8], in experiment [9] and in experiment [10] was “inactive” throughout.

As to `Cc1cccc(C)c1NC(=O)C1CCCCN1C` (configuration not stated), the Potency result in experiment [1], in [2], in experiment [3], in experiment [4], in experiment [6] and in experiment [7] was “inactive” each time. For the same compound, the Potency entry in [8] and in [9] was “inactive” each time.

As to `c1ccc2c(c1)Sc1ccccc1N2CCN1CCCC1`, the Potency is 10 µM (active) in experiment [1]; 7.94 µM (active) in experiment [2]; 11.2 µM (active) in experiment [4]; 9.53 µM (active) in experiment [6]; 15.1 µM (active) in [7]; 10 µM (active) in experiment [8]. The Potency is 13.5 µM (active) in experiment [9] and 12 µM (active) in experiment [10]. Moreover, in [3], the Potency entry was “inactive”.

On to `COc1ccc(C(=O)CCC(=O)O)c2ccccc12`, for which the Potency entry in experiment [1], in experiment [2], in experiment [3], in [4], in experiment [6] and in experiment [7] was “inactive” each time. The Potency entry in experiment [8], in experiment [9] and in experiment [10] was “inactive” each time.

For `N=C(N)c1ccc(/C=C/c2ccc(C(=N)N)cc2O)cc1`, the Potency in experiment [1] is 0.447 µM (active); in experiment [2] it was 11.2 µM (active); in experiment [3], 1.35 µM (active); in [4], 11.2 µM (active); in experiment [6], 9.53 µM (active); in experiment [7], 6.75 µM (active). The Potency in experiment [8] is 4.47 µM (active); in experiment [9], 6.75 µM (active); in experiment [10], 5.36 µM (active).

For `OCCCNc1ccccc1`, the Potency result in experiment [1], in experiment [2], in [3], in [4], in experiment [6] and in experiment [7] was “inactive” in each case. Moreover, the Potency entry in experiment [8], in experiment [9] and in experiment [10] was “inactive” each time.

Consider `CC(O)CN(C)C` (configuration not stated), for which the Potency entry in [1], in [2], in [3], in experiment [4], in experiment [6] and in experiment [7] was “inactive” throughout. Also, the Potency result in experiment [8], in experiment [9] and in experiment [10] was “inactive” throughout.

As for `COc1ccc2nc(NC(=O)Nc3ccccc3)sc2c1`, the Potency result in experiment [1], in [2], in experiment [3], in experiment [4], in [5] and in experiment [6] was “inactive” each time. Moreover, the Potency result in experiment [8] and in experiment [10] was “inactive” in each case.

As to `COc1ccc2c(=O)c(C)c(-c3ccccc3)oc2c1CN(C)C`, the Potency result in experiment [1], in experiment [2], in [3], in [4], in experiment [5] and in experiment [7] was “inactive” each time. Moreover, the Potency result in [10] is “inactive”.

As to `O=C(O)CC/C=C\CC[C@@H]1[C@@H](N2CCCCC2)[C@@H](O)C[C@@H]1OCc1ccc(-c2ccccc2)cc1`, the Potency result in experiment [1], in experiment [2], in experiment [3], in [4], in experiment [6] and in experiment [7] was “inactive” in each case. Also, the Potency result in experiment [8], in experiment [9] and in experiment [10] was “inactive” each time.

As for `CN(C)C=Nc1c(I)cc(I)c(CCC(=O)O)c1I`, the Potency result in experiment [1], in experiment [2], in experiment [3], in experiment [4], in experiment [5] and in experiment [7] was “inactive” throughout. Besides, the Potency result in experiment [8] and in [9] was “inactive” in each case.

Regarding `CC(=O)Nc1c(I)c(C(=O)O)c(I)c(N(C)C(C)=O)c1I`, the Potency entry in experiment [1], in experiment [2], in [3], in [4], in experiment [5] and in experiment [6] was “inactive” each time. The Potency result in experiment [7], in [8], in experiment [9] and in experiment [10] was “inactive” each time.

As to `Cc1cccc(C)c1NC(=O)NC1=CCCN1C`, the Potency entry in experiment [1], in [2], in experiment [3], in [4], in experiment [6] and in experiment [7] was “inactive” each time. The Potency result in experiment [8], in [9] and in experiment [10] was “inactive” in each case.

On to `O=C(O)CCCC/C=C(\c1ccccc1)c1cccnc1`, for which the Potency entry in [1], in [2], in experiment [3], in experiment [4], in experiment [6] and in experiment [7] was “inactive” throughout. Besides, the Potency entry in experiment [8] and in experiment [9] was “inactive” throughout.

In the case of `CC(C)(Oc1ccc(C2CCCc3ccccc32)cc1)C(=O)O` (configuration not stated), the Potency entry in experiment [1], in experiment [2], in experiment [3], in [4], in [6] and in experiment [7] was “inactive” in each case. For the same compound, the Potency result in experiment [8], in [9] and in experiment [10] was “inactive” each time.

For `O=C1[O][Bi][O]c2ccccc21`, the Potency entry in experiment [1], in [2], in [3], in [4], in experiment [6] and in experiment [7] was “inactive” each time. Also, the Potency entry in [8], in experiment [9] and in experiment [10] was “inactive” throughout.

Take `CSCCC(N)C(=O)O` (configuration not stated): the Potency result in experiment [1], in experiment [2], in experiment [3], in experiment [4], in experiment [5] and in experiment [7] was “inactive” in each case. For the same compound, the Potency result in experiment [8] and in experiment [10] was “inactive” each time.

For `NC(=S)N=Nc1ccc(NN=C(N)N)cc1`, the Potency in experiment [1] is 1.58 µM (active); in experiment [2], 7.94 µM (active); in [3], 6.01 µM (active); in [4], 12.6 µM (active); in [6], 9.53 µM (active); in experiment [7] it was 6.75 µM (active). Besides, the Potency was 4.47 µM (active) in experiment [8], 8.49 µM (active) in experiment [9] and 9.53 µM (active) in experiment [10].
